Compound activity deposited in PubChem BioAssay by several laboratories.
Cav32 inh – inhibitors of human Cav3.2 T-type calcium channel; O95180; Cav3.2-expressing cells, Fluo-4 calcium fluorescence FDSS; stronger effect = lower value; B-score at 10 µM; actives 4% (n = 100,000); AID 449739;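 active = single-dose well whose peak fluorescence ratio is a statistical outlier from its plate by either plate-standardised score or position-corrected B-score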
PTK2B oligo ant – antagonists of human Pyk2 oligomerization; Q14289; Q293 cells, Pyk2 FERM NanoBiT luminescence; stronger effect = lower value; z-score (the deposit names both 25 µM and 10 µM); actives 0.83% (n = 99,000);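 active = Z-score of -3 or lower, scaled per plate to the spread of control and sample wells; inactive = z-score above -3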;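 also: negative z-score means lost luminescence so less FERM oligomerization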
Target sequence (Q14289 whole entry, looked up): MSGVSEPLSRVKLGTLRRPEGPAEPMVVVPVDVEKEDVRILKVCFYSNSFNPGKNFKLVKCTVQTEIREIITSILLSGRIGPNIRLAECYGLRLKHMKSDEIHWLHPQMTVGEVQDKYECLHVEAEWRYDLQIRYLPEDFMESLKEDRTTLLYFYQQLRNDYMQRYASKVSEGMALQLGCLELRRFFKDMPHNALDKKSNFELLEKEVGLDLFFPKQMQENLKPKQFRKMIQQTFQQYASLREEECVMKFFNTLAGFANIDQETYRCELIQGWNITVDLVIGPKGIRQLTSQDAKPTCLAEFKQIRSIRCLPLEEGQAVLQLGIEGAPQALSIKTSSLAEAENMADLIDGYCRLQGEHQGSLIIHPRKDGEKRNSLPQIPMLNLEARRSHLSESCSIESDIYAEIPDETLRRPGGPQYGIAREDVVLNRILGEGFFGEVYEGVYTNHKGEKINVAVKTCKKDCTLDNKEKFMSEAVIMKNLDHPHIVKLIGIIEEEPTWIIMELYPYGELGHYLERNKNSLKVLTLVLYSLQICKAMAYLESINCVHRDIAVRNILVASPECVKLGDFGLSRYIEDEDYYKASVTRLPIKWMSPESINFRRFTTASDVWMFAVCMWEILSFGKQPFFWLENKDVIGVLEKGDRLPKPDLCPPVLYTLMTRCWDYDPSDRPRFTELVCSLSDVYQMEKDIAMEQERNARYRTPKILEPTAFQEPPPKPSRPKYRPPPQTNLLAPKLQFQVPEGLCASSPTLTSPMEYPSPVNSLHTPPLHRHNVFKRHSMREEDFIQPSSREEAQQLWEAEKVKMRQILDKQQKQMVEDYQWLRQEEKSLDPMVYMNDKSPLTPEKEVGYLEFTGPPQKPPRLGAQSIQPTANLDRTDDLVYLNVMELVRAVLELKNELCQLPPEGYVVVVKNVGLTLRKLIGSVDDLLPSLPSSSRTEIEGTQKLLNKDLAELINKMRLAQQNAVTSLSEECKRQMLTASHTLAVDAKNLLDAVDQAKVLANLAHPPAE
Plk1 PBD FP – Plk1 (human) PBD binding inhibition | P53350 | Plk1 PBD phosphopeptide binding, fluorescence polarization | inhibition, %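 (tested at about 20 µM)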 | actives 0.13% (n = 97,000); in the data active = inhibition above about 34%, passing the limit was not always enough
PLK1 kinase inh – PLK1 (human) kinase inhibition; P53350; recombinant PLK1 kinase, TR-FRET peptide phosphorylation; inhibition, % at 10 µM; actives 0.53% (n = 97,000); AID 619;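 active = inhibition of 50% or more in the single-concentration screen; inactive = inhibition below 50%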
DAT uptake mod – modulates human dopamine transporter uptake under cocaine | Q01959 | LLC-PK1 hDAT cells, [14C]-dopamine uptake with cocaine IC80; actives deviate in either direction | B-score at 10 µM | actives 1.3% (n = 110,000) | AID 449768;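 active = Z score or B-score, a plate-position-corrected score, falls beyond the plate's 99.7% confidence bounds, in either direction; inactive = both scores lie inside the 99.7% bounds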
SDO1 yeast rescue – sdo1-depleted yeast growth rescue; actives 0.21% (n = 140,000); S. cerevisiae sdo1-depleted JHY4D growth rescue, OD600 30 h; stronger effect = higher value; pdr5 snq2 efflux-pump mutant strain; AID 817; z-score at 10 µM;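 active = z-score above 3 at both the 24 hr and the 30 hr optical density reads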
Numbers stand for hits; n = inactive; x = no result shown. Compounds with a hit are over-represented: about 4.7% of the library has one in this group of screens.

SMILES	Cav32 inh	PTK2B oligo ant	Plk1 PBD FP	PLK1 kinase inh	DAT uptake mod	SDO1 yeast rescue
Clc1ccc(CSc2nnnn2-c2ccc3c(c2)OCO3)c(Cl)c1	-3.45	n	n	n	n	n
COc1ccc(CNC(=O)CSCc2ccccc2Cl)cc1	x	x	x	x	x	n
CC(=O)Nc1ccc(Oc2cc(C#N)c(C#N)cc2N2CCCCCC2)cc1	-3.8	n	n	n	n	n
CC(C)NC(=S)Nc1ccc2nc3n(c(=O)c2c1)CCCCC3	x	x	x	x	x	n
O=C1c2cccc(OCC(=O)N3N=C(c4cccs4)CC3c3ccc(F)cc3)c2CCN1Cc1cccnc1 (stereo not given)	x	x	x	x	x	n
N#Cc1cc(-c2ccccc2)oc1NC(=O)c1ccco1	n	n	n	n	-8.79	n
C/C(CC(=O)Nc1cccnc1)=N\NC(=O)C(=O)Nc1cccc(C)c1	x	x	x	x	x	n
Cc1cc(C)c(C(=O)Nc2ccc(Br)c(C(F)(F)F)c2)c(C)c1	x	x	x	x	x	n
COc1c(O)cc2oc(-c3ccc(O)cc3)cc(=O)c2c1O	n	x	x	x	n	x
Cc1cc2oc(=O)cc(Cn3nnc(-c4ccc(Cl)cc4)n3)c2cc1C(C)C	x	x	x	x	x	n
O=C(Nc1ccc2c(c1)OCCO2)C1c2ccccc2C(=O)N2CCc3ccccc3C12 (stereo not given)	n	x	n	n	n	n
Clc1ccccc1CSc1nnc(-c2ccccn2)n1Cc1ccco1	n	n	n	n	n	n
CCOC(=O)C(O)(CC(=O)c1ccc(OC)cc1)C(F)(F)F (stereo not given)	n	n	n	n	-8.8	n
O=S(=O)(c1ccc2c(c1)C(=NO)c1cc(S(=O)(=O)N3CCCCC3)ccc1-2)N1CCCCC1	-6.4	n	n	n	n	n
N#CCCN1CCN(C(=S)c2ccc(-c3cccc(Cl)c3)o2)CC1	n	n	n	n	2.4	n
Cc1ccc(C(=O)CSc2nnc(-c3ccco3)n2Cc2ccccc2)cc1	n	n	n	n	n	n
COc1ccc(N=Nc2nc3cc(Br)c(Br)cc3n2C)c(OC)c1	x	n	x	x	x	n
O=c1c(Cl)c(NCc2ccccc2)cnn1C12CC3CC(CC(C3)C1)C2	x	x	x	x	x	n
CCCC(=O)O[C@H]1C[C@@H](C)N(C(=O)c2ccccc2)c2ccc(C)cc21	-8	n	n	n	n	n
Cc1cccnc1NC(=O)C12CCC(C)(C(=O)O1)C2(C)C (stereo not given)	n	n	n	n	n	n
COc1ccc(-c2csc(NC(=O)C3CCCCN3S(=O)(=O)c3ccccc3)n2)cc1 (stereo not given)	-6.2	-3.4	n	n	n	n
CC(C)(C)CC(=O)Nc1nnc(C(F)(F)F)s1	n	n	n	n	2.83	n
CC(OC(=O)CNC(=O)c1ccccc1F)C(=O)Nc1nc(-c2ccccc2)cs1 (stereo not given)	x	x	x	x	x	n
CCOc1ccc(NS(=O)(=O)c2ccc(NC(=O)[C@@H]3CCCC[C@@H]3C(=O)O)cc2)cc1	x	x	x	x	x	n
CCCCCCOc1ccc(NC(=O)CC2C(=O)N(CC)C(=S)N2Cc2ccco2)cc1 (stereo not given)	x	x	x	x	x	n
SMILES	Cav32 inh	PTK2B oligo ant	Plk1 PBD FP	PLK1 kinase inh	DAT uptake mod	SDO1 yeast rescue
CCN(CC)S(=O)(=O)c1ccc(NC(=O)CN(c2ccc(OC)cc2OC)S(C)(=O)=O)cc1	-6.6	n	n	n	n	n
CCn1cc(C(=O)N2CCOCC2)c(=O)c2cc(S(=O)(=O)N(C)C)ccc21	n	x	n	69	n	n
Cc1c(NC(=O)/C=C/c2cn(-c3ccccc3)nc2-c2ccccc2)c(=O)n(-c2ccccc2)n1C	-4.54	n	n	n	n	n
C/C(=N/NC(=O)c1cccs1)c1ccc(NC(=O)COc2ccc(Cl)cc2Cl)cc1	n	n	n	n	n	n
CCOC(=O)CSC1=C(C#N)C(c2ccccc2)C(C(C)=O)=C(C)N1 (stereo not given)	n	n	n	n	n	n
CCN(CC)S(=O)(=O)c1ccc(C(=O)NCCSc2c[nH]c3ccccc23)cc1	-4.61	x	x	x	n	n
CC(C)(C)c1ccc(C(=O)N2CCC(C(=O)NCCC3=CCCCC3)CC2)cc1	-5	n	n	n	n	n
CCn1c(COc2ccccc2)nnc1SCC(=O)CC(=O)Nc1ccccc1OC	n	n	n	n	n	n
CCOc1ccc(N(CC(=O)NC(C)CC)S(=O)(=O)c2c(C)noc2C)cc1 (stereo not given)	n	x	n	63.0	n	n
CCCCNC(=O)CS(=O)Cc1nc(-c2cccc(Cl)c2)oc1C (stereo not given)	n	x	n	64.6	n	n
Cc1nn(-c2ccccc2)c(Cl)c1CN(C(=O)CCl)c1cccc2ccccc12	x	x	x	x	x	n
CC(C)Cc1cc(C(=O)Nc2c(F)cc(F)cc2Br)no1	n	x	n	n	6.5	n
CC(=O)c1nc(N2C(=O)CC(Cc3ccccc3)C2=O)sc1C (stereo not given)	x	x	x	x	x	n
CCCCN(CC)Cc1ccc(CNC(=O)Nc2ccc(F)cc2)o1	n	n	n	n	-5.48	n
O=C(CCCc1cccs1)Nc1nc2c(s1)CCCC2	-7.59	n	n	n	n	n
O=C1CC(c2ccc(F)cc2)Sc2nc(C34CC5CC(CC(C5)C3)C4)nn21 (stereo not given)	x	x	x	x	x	n
Cc1ccc(C(=O)C[n+]2cc(Br)cc(Br)c2)cc1[N+](=O)[O-]	x	x	x	x	x	n
Cc1nn(Cc2ccccc2)c(C)c1NC(=O)c1noc2c1CCc1ccccc1-2	-6.26	x	n	n	n	n
C=CCc1cc(/C=N\NC(=O)CSc2nnc(CCCc3ccc(OC)c(C)c3)o2)cc(OC)c1O	n	n	n	n	n	n
Cc1nn(-c2ccccc2)c(Cl)c1/C=C1/C(=N)N2N=C(C(C)C)SC2=NC1=O	x	x	x	x	x	n
CCc1ccc2nc(NC(=O)CCCc3cccs3)sc2c1	x	n	n	n	x	n
O=C(Nc1c(F)cccc1F)c1cnc(N2CCN(c3ccccn3)CC2)c2ccccc12	n	-3.6	n	n	n	n
Cn1c(=O)c2c(nc(/C=C/c3cccc(Cl)c3)n2C)n(C)c1=O	x	x	x	x	n	x
O=C1c2[nH]nc(-c3ccccc3O)c2C(c2cccc(O)c2)N1Cc1ccco1 (stereo not given)	-5	n	n	n	n	n
COc1ccc2c(c1)c(CC(=O)O)c(C)n2C(=O)c1ccc(Cl)cc1	n	x	x	x	4.1	n
SMILES	Cav32 inh	PTK2B oligo ant	Plk1 PBD FP	PLK1 kinase inh	DAT uptake mod	SDO1 yeast rescue
Cc1cccc(-n2nc3c(c2NC(=O)c2ccc(S(=O)(=O)N4CCOCC4)cc2)CSC3)c1C	x	n	n	n	x	n
COc1ccc(CCNC(=O)N2CCOCC2)cc1	n	n	n	n	n	n
O=C(/C=C\c1ccccc1OC(=O)c1ccccc1F)c1cc2ccccc2o1	x	x	x	x	x	n
COc1ccc2c(C=Nc3c(C)n(C)n(-c4ccccc4)c3=O)c(O)n(Cc3ccco3)c(=O)c2c1	n	n	n	n	4.2	n
Cc1nc(Cl)c(C(=O)NC(C)(C)C)c(C)c1Cl	x	x	x	x	x	n
Cc1c(Cl)c(C(=O)N2CCCC2)nn1C	x	x	x	x	x	n
COc1ccc(-n2nc(C(=O)c3cccs3)cc(-c3nc4ccccc4[nH]3)c2=N)cc1	x	-3.3	n	n	x	n
